Assay results as given in PubChem BioAssay AID651642 (Sanford-Burnham Center for Chemical Genomics, 2012).
Unmarked numbers belong to inactive results. The source made the active and inactive calls.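 How the source made its calls: active means average half-effect concentration of 10 µM or less in every one of the four cell panels; inactive means the rest.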

Test system: HL-1
Test: cardiomyocyte survival under oxidative or metabolic stress – cell-based, panel, H9c2 and HL-1, H2O2, 2-deoxyglucose, ATP luminescence, SAR follow-up (AID 651642);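 further: plate controls were H2O2 plus DMSO for no effect and cells kept without H2O2 for full effect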
Details: H9c2/HL-1 cardiomyocyte H2O2 oxidative damage, mean of runs; activity: with H2O2, at 0.154 µM; outcome: with H2O2

| Compound | activity |
| --- | --- |
| CCOC(=O)c1cccc(NC(=O)CNC(=O)c2cc(-c3cc(OC)c(OC)c(OC)c3)nc3ccc(OC)cc23)c1 | -3.33% (active) |
| COc1cc(-c2cc(C(=O)Nc3cccc(C(C)=O)c3)c3ccc(Cl)cc3n2)cc(OC)c1OC | -6.29% (active) |
| COc1ccc2c(c1OC)C(=O)N1c3ccccc3C(=O)N(Cc3ccccc3)C21 (configuration not stated) | -5.45% |
| COc1cc(-c2cc(C(=O)NCC(=O)Nc3cccc(C(C)=O)c3)c3cc(Br)ccc3n2)cc(OC)c1OC | -0.566% (active) |
| COc1ccc2c(c1OC)C(=O)N1c3ccccc3C(=O)N(Cc3ccccc3Cl)C21 (configuration not stated) | 2.73% |
| CCOC(=O)c1cccc(NC(=O)c2cc(-c3cc(OC)c(OC)c(OC)c3)nc3ccc(F)cc23)c1 | 5.11% (active) |
| CCOC(=O)c1cccc(NC(=O)c2cc(-c3cc(OC)c(OC)c(OC)c3)nc3ccccc23)c1 | 0.2% (active) |
| COC(=O)CNC(=O)c1cccc(NC(=O)c2cc(-c3cc(OC)c(OC)c(OC)c3)nc3ccccc23)c1 | -1.7% (active) |
| COc1cc(-c2cc(C(=O)NCC(=O)Nc3cccc(C(C)=O)c3)c3ccccc3n2)cc(OC)c1OC | -2.38% (active) |
| COc1cc(-c2cc(C(=O)Nc3cccc(C(=O)NCc4ccccc4)c3)c3ccccc3n2)cc(OC)c1OC | 1.48% (active) |
| COc1cc(-c2cc(C(=O)Nc3cccc(C(C)=O)c3)c3cc(C)ccc3n2)cc(OC)c1OC | 2.4% (active) |
| COc1cc(-c2cc(C(=O)NCC(=O)Nc3ccc(C(C)=O)cc3)c3cc(C)ccc3n2)cc(OC)c1OC | 4.62% (active) |
| COc1cc(-c2cc(C(=O)Nc3cccc(C(=O)N(C)C)c3)c3ccccc3n2)cc(OC)c1OC | 0.987% (active) |
| CCOC(=O)c1ccccc1NC(=O)c1cc(-c2cc(OC)c(OC)c(OC)c2)nc2ccccc12 | -1.41% |
| CCOC(=O)c1cccc(NC(=O)c2cc(-c3cc(OC)c(OC)c(OC)c3)nc3ccc(Cl)cc23)c1 | -1.55% |
| CCOC(=O)c1cccc(NC(=O)CNC(=O)c2cc(-c3cc(OC)c(OC)c(OC)c3)nc3c(Cl)cccc23)c1 | -2.82% |

| Compound | activity |
| --- | --- |
| COc1ccc2c(c1OC)C(=O)N1c3ccccc3C(=O)N(Cc3ccc(C)cc3C)C21 (configuration not stated) | -0.945% |
| CCOC(=O)c1cccc(NC(=O)c2cc(-c3cc(OC)c(OC)c(OC)c3)nc3cc(Cl)ccc23)c1 | 1.44% |
| COc1ccc2c(c1OC)C(=O)N1c3ccccc3C(=O)N(Cc3ccc(C)cc3)C21 (configuration not stated) | 9.89% |
| COc1cc(-c2cc(C(=O)Nc3cccc(C(=O)NC4CC4)c3)c3ccccc3n2)cc(OC)c1OC | -0.15% (active) |
| COc1cc(-c2cc(C(=O)Nc3cccc(C(N)=O)c3)c3ccccc3n2)cc(OC)c1OC | -0.415% (active) |
| CCOC(=O)c1cccc(NC(=O)c2cc(-c3cc(OC)c(OC)c(OC)c3)nc3ccc(OC)cc23)c1 | 8.27% |
| COc1cc(-c2cc(C(=O)Nc3cccc(C(C)=O)c3)c3cc(F)ccc3n2)cc(OC)c1OC | -2.5% (active) |
| COc1cc(-c2cc(C(=O)Nc3cccc(C(=O)N4CCOCC4)c3)c3ccccc3n2)cc(OC)c1OC | -0.415% |
| COc1cc(-c2cc(C(=O)Nc3cccc(C#N)c3)c3ccccc3n2)cc(OC)c1OC | 0.75% |
| COc1cc(-c2cc(C(=O)NCC(=O)Nc3cccc(C(C)=O)c3)c3cc(C)ccc3n2)cc(OC)c1OC | 0.0397% |
| CCOC(=O)c1cccc(NC(=O)c2cc(-c3cc(OC)c(OC)c(OC)c3)nc3c(Cl)cccc23)c1 | 5.38% |
| COc1ccc2c(c1OC)C(=O)N1c3ccccc3C(=O)N(Cc3ccccc3Br)C21 (configuration not stated) | -0.68% |
| COc1ccc2nc(-c3cc(OC)c(OC)c(OC)c3)cc(C(=O)NCC(=O)Nc3ccc(C(C)=O)cc3)c2c1 | -1.7% (active) |
| COc1cc(-c2cc(C(=O)NCC(=O)Nc3ccc(C(C)=O)cc3)c3cc(F)ccc3n2)cc(OC)c1OC | 1.92% (active) |
| COc1ccc2c(c1OC)C(=O)N1c3ccccc3C(=O)N(Cc3ccccc3C)C21 (configuration not stated) | -0.339% |
| COc1cc(-c2cc(C(=O)NCC(=O)Nc3cccc(C(C)=O)c3)c3cc(F)ccc3n2)cc(OC)c1OC | -0.68% (active) |
